Experimental data reported in PubChem BioAssay (NCI).
Compounds without any hit were thinned out: in the full panel of roughly 79,000, 15% have a hit. Activity calls are given as the source filed them. Cut-off read from the data, not from the text of the source: active = growth inhibition above about 70%; inactive = the rest.

How the values were obtained:
[1] = NCI Yeast Anticancer Drug Screen. Data for the wt2 strain (AID 169);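 note: 0% = growth of vehicle-treated yeast cultures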; settings: S. cerevisiae wt2 strain growth inhibition, active compounds read high
How it was run: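 Genetically defined yeast strains from a DNA-repair/cell-cycle panel were used. Compound-exposed yeast growth was measured, and the inhibition was calculated relative to vehicle treatment.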

[2] = NCI Yeast Anticancer Drug Screen. Data for the mlh1 strain (AID 171);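 note: 0% = growth of vehicle-treated control cultures of the same strain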; settings: S. cerevisiae mlh1 strain growth inhibition, active compounds read high
How it was run: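 Here the genetically defined yeast mutant is grown with each compound, and the extent to which its growth falls below that of vehicle-exposed cells is reported.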

[3] = NCI Yeast Anticancer Drug Screen. Data for the mlh1 rad18 strain (AID 175); settings: S. cerevisiae mlh1 rad18 strain growth inhibition, active compounds read high
How it was run: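 In this whole-cell yeast screen, a strain with altered DNA damage repair is challenged with compound, and its growth is measured against matched vehicle-treated controls.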

[4] = NCI Yeast Anticancer Drug Screen. Data for the rad18 strain (AID 177); settings: S. cerevisiae rad18 mutant growth inhibition, active compounds read high
How it was run: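 Screen uses a yeast strain with a defined lesion in DNA damage repair; compound effect is read as loss of growth compared to untreated vehicle cultures.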

[5] = NCI Yeast Anticancer Drug Screen. Data for the rad52 strain (AID 147);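 note: 0% = growth of vehicle-treated control cultures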; settings: S. cerevisiae rad52 mutant growth inhibition, active compounds read high
How it was run: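 Measured: yeast growth inhibition. System: strain with a defined DNA damage repair alteration. Reference: vehicle-treated control cultures.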

[6] = NCI Yeast Anticancer Drug Screen. Data for the wt1 strain (AID 149);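 note: 0% = growth of vehicle-treated wt1 cultures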; settings: S. cerevisiae wt1 strain (SPY 50644) growth inhibition, active compounds read high
How it was run: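 wt1 strain grown with compound or vehicle; inhibition taken from the growth difference.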

[7] = NCI Yeast Anticancer Drug Screen. Data for the rad50EPP+ strain (AID 151);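 note: 0% = growth of vehicle-treated control cultures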; settings: S. cerevisiae rad50 mutant strain, active compounds read high
How it was run: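 One strain with a rad50 alteration (rad50EPP+) was compound-treated, its growth then compared to that of vehicle controls.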

[8] = NCI Yeast Anticancer Drug Screen. Data for the mgt1 strain (AID 153); settings: S. cerevisiae mgt1 mutant growth inhibition, active compounds read high
How it was run: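 After exposure of the mgt1 yeast mutant to compound, growth was measured and reported as inhibition compared with vehicle controls.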

[9] = NCI Yeast Anticancer Drug Screen. Data for the rad50 strain (AID 155);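 note: 0% = growth of vehicle-only cultures of the same strain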; settings: S. cerevisiae rad50 strain growth inhibition, active compounds read high
How it was run: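 DNA repair mutant yeast, compound exposure, growth read-out; inhibition is taken relative to vehicle.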

[10] = NCI Yeast Anticancer Drug Screen. Data for the mec2-1 strain (AID 157); settings: S. cerevisiae mec2-1 strain, active compounds read high
How it was run: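 Test agents were screened against the mec2-1 yeast strain, with defined DNA repair or cell cycle alteration. Growth was scored as inhibition against vehicle-only controls.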

[11] = NCI Yeast Anticancer Drug Screen. Data for the rad14 strain (AID 159);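 note: 0% = growth of vehicle-treated control cultures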; settings: S. cerevisiae rad14 strain growth inhibition, active compounds read high
How it was run: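 DNA repair-defective yeast, compound-exposed; % growth inhibition derived by comparison with vehicle-treated controls.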

[12] = NCI Yeast Anticancer Drug Screen. Data for the sgs1 mgt1 strain (AID 161);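 note: 0% = growth of cultures given vehicle only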; settings: S. cerevisiae sgs1 mgt1 strain, active compounds read high
How it was run: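 Inhibition of yeast growth, normalised to vehicle-treated controls, is reported for a strain bearing genetic alterations in DNA damage repair.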

[13] = NCI Yeast Anticancer Drug Screen. Data for the CLN2oe strain (AID 163);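 note: 0% = growth of vehicle-only control cultures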; settings: S. cerevisiae CLN2oe strain, active compounds read high
How it was run: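 Here, growth inhibition in a cell-cycle-altered yeast strain after compound exposure was quantified against vehicle control growth.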

[14] = NCI Yeast Anticancer Drug Screen. Data for the cln2 rad14 strain (AID 165);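 note: 0% = growth equal to vehicle treated cultures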; settings: S. cerevisiae cln2 rad14 strain, active compounds read high
How it was run: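 Growth of compound-exposed yeast (cln2 rad14 genotype) measured and expressed as inhibition relative to vehicle.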

[15] = NCI Yeast Anticancer Drug Screen. Data for the bub3 strain (AID 167); settings: S. cerevisiae bub3 mutant strain, active compounds read high
How it was run: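 In this screen, a yeast mutant lacking normal mitotic checkpoint function is challenged with compound. Relative growth versus vehicle gives the inhibition value.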

[16] = NCI Yeast Anticancer Drug Screen. Data for the sgs1 strain (AID 173);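 note: 0% = growth of vehicle-only control cultures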; settings: S. cerevisiae sgs1 mutant, active compounds read high
How it was run: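 Relative growth inhibition, referenced to vehicle, was determined in a yeast strain with a defined alteration affecting DNA damage repair or cell cycle control after compound exposure.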

[17] = at 5.0 µM (retest, dose inferred, filed as 0.5)
[18] = at 50.0 µM (retest, dose inferred, filed as 5.0)

Measured: growth inhibition

[N-]=[N+]=NC1=C(c2ccccn2)C(=O)c2cccc3cccc1c23
inactive: [1]; at 1.2 µM -1% | [1]; at 3.7 µM -1% | [1]; at 11.0 µM 5% | [1]; at 33.0 µM 26% | [1]; at 100.0 µM 63% | [2]; at 1.2 µM 4% | [2]; at 3.7 µM -2% | [2]; at 11.0 µM 7% | [2]; at 33.0 µM 19% | [2]; at 100.0 µM 42% | [3]; [17] 4% | [3]; [18] 52% | [3]; at 50.0 µM 59% | [4]; at 1.2 µM 0% | [4]; at 3.7 µM 6% | [4]; at 11.0 µM 12% | [4]; at 33.0 µM 58%
active: [4]; at 100.0 µM 85%

O=CC=C(c1ccccc1)c1ccccc1
active: [5]; at 100.0 µM 95% | [6]; at 100.0 µM 98% | [7]; at 100.0 µM 83% | [8]; at 100.0 µM 98% | [9]; [18] 86% | [9]; at 100.0 µM 98% | [10]; [18] 93% | [10]; at 100.0 µM 98% | [11]; at 100.0 µM 98% | [12]; [18] 97% | [12]; at 50.0 µM 80% | [13]; at 100.0 µM 98% | [14]; [18] 99% | [15]; [18] 98% | [15]; at 100.0 µM 98% | [1]; at 100.0 µM 97% | [16]; at 100.0 µM 99% | [3]; [18] 90% | [4]; at 100.0 µM 98%
inactive: [5]; at 1.2 µM -2% | [5]; at 3.7 µM 0% | [5]; at 11.0 µM -9% | [5]; at 33.0 µM 8% | [6]; at 1.2 µM -3% | [6]; at 3.7 µM 3% | [6]; at 11.0 µM -4% | [6]; at 33.0 µM 10% | [7]; at 1.2 µM 20% | [7]; at 3.7 µM 18% | [7]; at 11.0 µM 26% | [7]; at 33.0 µM 43% | [8]; at 1.2 µM -10% | [8]; at 3.7 µM -6% | [8]; at 11.0 µM 2% | [8]; at 33.0 µM 10% | [9]; at 1.2 µM 8% | [9]; at 3.7 µM 5% | [9]; [17] 41% | [9]; at 11.0 µM 4% | [9]; at 33.0 µM 11% | [9]; at 50.0 µM 39.6% | [10]; at 1.2 µM 4% | [10]; at 3.7 µM 0% | [10]; [17] 51% | [10]; at 11.0 µM 0% | [10]; at 33.0 µM 20% | [10]; at 50.0 µM -13.3% | [11]; at 1.2 µM 7% | [11]; at 3.7 µM -2% | [11]; at 11.0 µM 3% | [11]; at 33.0 µM 10% | [12]; [17] -9% | [13]; at 1.2 µM 16% | [13]; at 3.7 µM 5% | [13]; at 11.0 µM 13% | [13]; at 33.0 µM 20% | [14]; [17] 36% | [14]; at 50.0 µM 39.1% | [15]; at 1.2 µM -11% | [15]; at 3.7 µM -13% | [15]; [17] 30% | [15]; at 11.0 µM -32% | [15]; at 33.0 µM -10% | [15]; at 50.0 µM 40.6% | [1]; at 1.2 µM 4% | [1]; at 3.7 µM 9% | [1]; at 11.0 µM 6% | [1]; at 33.0 µM 22% | [16]; at 1.2 µM -3% | [16]; at 3.7 µM 4% | [16]; at 11.0 µM 11% | [16]; at 33.0 µM 43% | [3]; [17] 16% | [3]; at 50.0 µM 28.4% | [4]; at 1.2 µM 20% | [4]; at 3.7 µM 26% | [4]; at 11.0 µM 25% | [4]; at 33.0 µM 34%

Cc1ccc(S(=O)(=O)NNC(=S)Nc2cccc3ccccc23)cc1
active: [15]; [18] 96%
inactive: [5]; at 1.2 µM 4% | [5]; at 3.7 µM 2% | [5]; at 11.0 µM 3% | [5]; at 33.0 µM 7% | [5]; at 100.0 µM 6% | [6]; at 1.2 µM -3% | [6]; at 3.7 µM -2% | [6]; at 11.0 µM -1% | [6]; at 33.0 µM 1% | [6]; at 100.0 µM 2% | [7]; at 1.2 µM 10% | [7]; at 3.7 µM 11% | [7]; at 11.0 µM 20% | [7]; at 33.0 µM 15% | [7]; at 100.0 µM 1% | [8]; at 1.2 µM -1% | [8]; at 3.7 µM -4% | [8]; at 11.0 µM -1% | [8]; at 33.0 µM -28% | [8]; at 100.0 µM 1% | [9]; at 1.2 µM 0% | [9]; at 3.7 µM -4% | [9]; [17] -4% | [9]; at 11.0 µM -10% | [9]; at 33.0 µM 2% | [9]; [18] 16% | [9]; at 50.0 µM 9.65% | [9]; at 100.0 µM 2% | [10]; at 1.2 µM 3% | [10]; at 3.7 µM 2% | [10]; [17] -19% | [10]; at 11.0 µM 4% | [10]; at 33.0 µM 5% | [10]; [18] 33% | [10]; at 50.0 µM -14.4% | [10]; at 100.0 µM 4% | [11]; at 1.2 µM -6% | [11]; at 3.7 µM -4% | [11]; at 11.0 µM -8% | [11]; at 33.0 µM -4% | [11]; at 100.0 µM -3% | [12]; [17] -23% | [12]; [18] 41% | [12]; at 50.0 µM 49.6% | [14]; [17] -1% | [14]; [18] 17% | [14]; at 50.0 µM 13.4% | [15]; at 1.2 µM -1% | [15]; at 3.7 µM 0% | [15]; [17] -19% | [15]; at 11.0 µM 10% | [15]; at 33.0 µM 14% | [15]; at 50.0 µM 66.5% | [15]; at 100.0 µM 29% | [1]; at 1.2 µM -2% | [1]; at 3.7 µM -1% | [1]; at 11.0 µM 2% | [1]; at 33.0 µM 8% | [1]; at 100.0 µM 7% | [2]; at 1.2 µM 0% | [2]; at 3.7 µM -6% | [2]; at 11.0 µM -2% | [2]; at 33.0 µM 0% | [2]; at 100.0 µM -5% | [16]; at 1.2 µM 2% | [16]; at 3.7 µM 4% | [16]; at 11.0 µM 10% | [16]; at 33.0 µM 18% | [16]; at 100.0 µM 17%
